Data as given in the supplement of paper PMC4466140.

Legend:
Test in all cases: SPOT peptide array binding signal intensity (averaged, normalized) (arbitrary units (background-subtracted, floor 0; scale differs between SH3 domains)); higher = stronger binding of the SH3 domain to the peptide
AgAbp1 = target: AgAbp1
Method in brief: (§1)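 Peptides were synthetic 15-mers on cellulose membranes, with every cysteine replaced by serine. They were incubated overnight at 4°C with GST-SH3 domains from four yeast species at 10 μg/ml in TBS-based blocking buffer. Binding signal, the replicate-averaged normalized and background-subtracted spot intensity, is in arbitrary units that differ between domains.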

AgBbc1 = target: AgBbc1
Method in brief: as §1

AgBem1-D1 = target: AgBem1-D1
Method in brief: as §1

AgBzz1-D1 = target: AgBzz1-D1
Method in brief: as §1

AgBzz1-D2 = target: AgBzz1-D2
Method in brief: as §1

AgCyk3 = target: AgCyk3
Method in brief: as §1

AgFus1 = target: AgFus1
Method in brief: as §1

AgHof1 = target: AgHof1
Method in brief: as §1

AgHse1 = target: AgHse1
Method in brief: as §1

AgLsb1 = target: AgLsb1
Method in brief: as §1

AgLsb4 = target: AgLsb4
Method in brief: as §1

AgMyo5 = target: AgMyo5
Method in brief: as §1

AgNbp2 = target: AgNbp2
Method in brief: as §1

AgRvs167 = target: AgRvs167
Method in brief: as §1

AgSho1 = target: AgSho1
Method in brief: as §1

AgSla1-D1-D2 = target: AgSla1-D1-D2
Method in brief: as §1

AgSla1-D3 = target: AgSla1-D3
Method in brief: as §1

CaAbp1-D1 = target: CaAbp1-D1
Method in brief: as §1

CaAbp1-D2 = target: CaAbp1-D2
Method in brief: as §1

CaBbc1 = target: CaBbc1
Method in brief: as §1

CaBem1-D1 = target: CaBem1-D1
Method in brief: as §1

CaBzz1-D1 = target: CaBzz1-D1
Method in brief: as §1

CaBzz1-D2 = target: CaBzz1-D2
Method in brief: as §1

CaCyk3 = target: CaCyk3
Method in brief: as §1

CaFus1 = target: CaFus1
Method in brief: as §1

CaHof1 = target: CaHof1
Method in brief: as §1

CaHse1 = target: CaHse1
Method in brief: as §1

CaLsb1 = target: CaLsb1
Method in brief: as §1

CaLsb4 = target: CaLsb4
Method in brief: as §1

CaMyo5 = target: CaMyo5
Method in brief: as §1

CaNbp2 = target: CaNbp2
Method in brief: as §1

CaRvs167 = target: CaRvs167
Method in brief: as §1

CaRvs167-3 = target: CaRvs167-3
Method in brief: as §1

CaSho1 = target: CaSho1
Method in brief: as §1

CaSla1-D1-D2 = target: CaSla1-D1-D2
Method in brief: as §1

CaSla1-D3 = target: CaSla1-D3
Method in brief: as §1

ScAbp1 = target: ScAbp1
Method in brief: as §1

ScBbc1 = target: ScBbc1
Method in brief: as §1

ScBem1-D1 = target: ScBem1-D1
Method in brief: as §1

ScBzz1-D1 = target: ScBzz1-D1
Method in brief: as §1

ScBzz1-D2 = target: ScBzz1-D2
Method in brief: as §1

ScCyk3 = target: ScCyk3
Method in brief: as §1

ScFus1 = target: ScFus1
Method in brief: as §1

ScHof1 = target: ScHof1
Method in brief: as §1

ScHse1 = target: ScHse1
Method in brief: as §1

ScLsb1 = target: ScLsb1
Method in brief: as §1

ScLsb2 = target: ScLsb2
Method in brief: as §1

ScLsb3 = target: ScLsb3
Method in brief: as §1

ScLsb4 = target: ScLsb4
Method in brief: as §1

ScMyo3 = target: ScMyo3
Method in brief: as §1

ScMyo5 = target: ScMyo5
Method in brief: as §1

ScNbp2 = target: ScNbp2
Method in brief: as §1

ScPex13 = target: ScPex13
Method in brief: as §1

ScRvs167 = target: ScRvs167
Method in brief: as §1

ScSho1 = target: ScSho1
Method in brief: as §1

ScSla1-D1-D2 = target: ScSla1-D1-D2
Method in brief: as §1

ScSla1-D3 = target: ScSla1-D3
Method in brief: as §1

SpAbp1-D1 = target: SpAbp1-D1
Method in brief: as §1

SpBbc1 = target: SpBbc1
Method in brief: as §1

SpBzz1-D1 = target: SpBzz1-D1
Method in brief: as §1

SpBzz1-D2 = target: SpBzz1-D2
Method in brief: as §1

SpCyk3 = target: SpCyk3
Method in brief: as §1

SpHof1 = target: SpHof1
Method in brief: as §1

SpHof1-2 = target: SpHof1-2
Method in brief: as §1

SpHof1-3 = target: SpHof1-3
Method in brief: as §1

SpHse1 = target: SpHse1
Method in brief: as §1

SpLsb1 = target: SpLsb1
Method in brief: as §1

SpLsb4 = target: SpLsb4
Method in brief: as §1

SpMyo1 = target: SpMyo1
Method in brief: as §1

SpNbp2 = target: SpNbp2
Method in brief: as §1

SpPex13 = target: SpPex13
Method in brief: as §1

SpRvs167 = target: SpRvs167
Method in brief: as §1

SpSla1-D1-D2 = target: SpSla1-D1-D2
Method in brief: as §1

SpSla1-D3 = target: SpSla1-D3
Method in brief: as §1

For SGVRLPAPPPPPRRG, the “SPOT peptide array binding signal intensity” value (AgAbp1) was 606, the “SPOT peptide array binding signal intensity” value (AgBbc1) was 1230 and the “SPOT peptide array binding signal intensity” value (AgBem1-D1) was 36. For the same binder, the “SPOT peptide array binding signal intensity” value (AgBzz1-D1) was 404, the “SPOT peptide array binding signal intensity” value (AgBzz1-D2) was 140 and the “SPOT peptide array binding signal intensity” value (AgCyk3) was 2. The “SPOT peptide array binding signal intensity” value (AgFus1) was 21, the “SPOT peptide array binding signal intensity” value (AgHof1) was 472 and the “SPOT peptide array binding signal intensity” value (AgHse1) was 24.5. For the same binder, the “SPOT peptide array binding signal intensity” value (AgLsb1) was 699, the “SPOT peptide array binding signal intensity” value (AgLsb4) was 1040 and the “SPOT peptide array binding signal intensity” value (AgMyo5) was 579. The “SPOT peptide array binding signal intensity” value (AgNbp2) was 1250, the “SPOT peptide array binding signal intensity” value (AgRvs167) was 1310 and the “SPOT peptide array binding signal intensity” value (AgSho1) was 36. The “SPOT peptide array binding signal intensity” value (AgSla1-D1-D2) was 38, the “SPOT peptide array binding signal intensity” value (AgSla1-D3) was 61 and the “SPOT peptide array binding signal intensity” value (CaAbp1-D1) was 1510. For the same binder, the “SPOT peptide array binding signal intensity” value (CaAbp1-D2) was 1030, the “SPOT peptide array binding signal intensity” value (CaBbc1) was 1050 and the “SPOT peptide array binding signal intensity” value (CaBem1-D1) was 544. For the same binder, the “SPOT peptide array binding signal intensity” value (CaBzz1-D1) was 3080, the “SPOT peptide array binding signal intensity” value (CaBzz1-D2) was 1360 and the “SPOT peptide array binding signal intensity” value (CaCyk3) was 44. For the same binder, the “SPOT peptide array binding signal intensity” value (CaFus1) was 74, the “SPOT peptide array binding signal intensity” value (CaHof1) was 114 and the “SPOT peptide array binding signal intensity” value (CaHse1) was 20. The “SPOT peptide array binding signal intensity” value (CaLsb1) was 0.5, the “SPOT peptide array binding signal intensity” value (CaLsb4) was 1890 and the “SPOT peptide array binding signal intensity” value (CaMyo5) was 42. The “SPOT peptide array binding signal intensity” value (CaNbp2) was 216, the “SPOT peptide array binding signal intensity” value (CaRvs167) was 1350 and the “SPOT peptide array binding signal intensity” value (CaRvs167-3) was 10.2. The “SPOT peptide array binding signal intensity” value (CaSho1) was 34, the “SPOT peptide array binding signal intensity” value (CaSla1-D1-D2) was 3580 and the “SPOT peptide array binding signal intensity” value (CaSla1-D3) was 77.2. For the same binder, the “SPOT peptide array binding signal intensity” value (ScAbp1) was 452, the “SPOT peptide array binding signal intensity” value (ScBbc1) was 267 and the “SPOT peptide array binding signal intensity” value (ScBem1-D1) was at most 0. The “SPOT peptide array binding signal intensity” value (ScBzz1-D1) was 257, the “SPOT peptide array binding signal intensity” value (ScBzz1-D2) was 36 and the “SPOT peptide array binding signal intensity” value (ScCyk3) was 6.5. The “SPOT peptide array binding signal intensity” value (ScFus1) was 3.5, the “SPOT peptide array binding signal intensity” value (ScHof1) was 482 and the “SPOT peptide array binding signal intensity” value (ScHse1) was 169. For the same binder, the “SPOT peptide array binding signal intensity” value (ScLsb1) was 438, the “SPOT peptide array binding signal intensity” value (ScLsb2) was 438 and the “SPOT peptide array binding signal intensity” value (ScLsb3) was 2990. For the same binder, the “SPOT peptide array binding signal intensity” value (ScLsb4) was 2100, the “SPOT peptide array binding signal intensity” value (ScMyo3) was 1670 and the “SPOT peptide array binding signal intensity” value (ScMyo5) was 864. The “SPOT peptide array binding signal intensity” value (ScNbp2) was 622, the “SPOT peptide array binding signal intensity” value (ScPex13) was 1050 and the “SPOT peptide array binding signal intensity” value (ScRvs167) was 3210. For the same binder, the “SPOT peptide array binding signal intensity” value (ScSho1) was 1100, the “SPOT peptide array binding signal intensity” value (ScSla1-D1-D2) was 2820 and the “SPOT peptide array binding signal intensity” value (ScSla1-D3) was 9. For the same binder, the “SPOT peptide array binding signal intensity” value (SpAbp1-D1) was 2280, the “SPOT peptide array binding signal intensity” value (SpBbc1) was 19.2 and the “SPOT peptide array binding signal intensity” value (SpBzz1-D1) was 3360. The “SPOT peptide array binding signal intensity” value (SpBzz1-D2) was 1490, the “SPOT peptide array binding signal intensity” value (SpCyk3) was 17 and the “SPOT peptide array binding signal intensity” value (SpHof1) was 248. The “SPOT peptide array binding signal intensity” value (SpHof1-2) was 231, the “SPOT peptide array binding signal intensity” value (SpHof1-3) was 1500 and the “SPOT peptide array binding signal intensity” value (SpHse1) was 67.5. For the same binder, the “SPOT peptide array binding signal intensity” value (SpLsb1) was 870, the “SPOT peptide array binding signal intensity” value (SpLsb4) was 6010 and the “SPOT peptide array binding signal intensity” value (SpMyo1) was 502. The “SPOT peptide array binding signal intensity” value (SpNbp2) was 26, the “SPOT peptide array binding signal intensity” value (SpPex13) was 35 and the “SPOT peptide array binding signal intensity” value (SpRvs167) was 2550. The “SPOT peptide array binding signal intensity” value (SpSla1-D1-D2) was 993 and the “SPOT peptide array binding signal intensity” value (SpSla1-D3) was 0.5.
